# From PubChem BioAssay (EPA / NIEHS)
# Results filed as inconclusive are left out. Activity calls are given as the source filed them. The calls were made as follows, unless noted: active = hit-call score of the fitted dose curve at least 0.9, where 1 is the maximum; inactive = score below 0.9.
# Key:
# [1] = ATG_M_06_TRANS: Attagene TRANS-FACTORIAL HepG2 Assay for M06 Transcription Factor (Internal Marker) (AID 2282983; active = hit-call score of the fitted dose curve at least 0.9, where 1 is the maximum;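 also: reporter transcript level by RT-PCR then capillary electrophoresis fluorescence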); settings: HepG2 Attagene TRANS M06 internal marker reporter
# In short: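 Internal-marker background readout from a multiplexed TRANS reporter system in HepG2; 24 h dosing; mRNA induction quantified by RT-PCR plus capillary electrophoresis fluorescence; DMSO as negative control and baseline.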
# [2] = molecular target: Nuclear receptor subfamily 4 group A member 2 (Homo sapiens) (UniProt P43354); experiment: ATG_NURR1_TRANS: Attagene TRANS-FACTORIAL HepG2 Assay for human Nuclear Receptor Related Protein 1 (NURR1) (AID 2282985; active = hit-call score of the fitted dose curve at least 0.9, where 1 is the maximum); settings: HepG2 Attagene TRANS reporter, mRNA readout
# Nuclear receptor subfamily 4 group A member 2 (Homo sapiens), sequence (P43354 whole entry, looked up): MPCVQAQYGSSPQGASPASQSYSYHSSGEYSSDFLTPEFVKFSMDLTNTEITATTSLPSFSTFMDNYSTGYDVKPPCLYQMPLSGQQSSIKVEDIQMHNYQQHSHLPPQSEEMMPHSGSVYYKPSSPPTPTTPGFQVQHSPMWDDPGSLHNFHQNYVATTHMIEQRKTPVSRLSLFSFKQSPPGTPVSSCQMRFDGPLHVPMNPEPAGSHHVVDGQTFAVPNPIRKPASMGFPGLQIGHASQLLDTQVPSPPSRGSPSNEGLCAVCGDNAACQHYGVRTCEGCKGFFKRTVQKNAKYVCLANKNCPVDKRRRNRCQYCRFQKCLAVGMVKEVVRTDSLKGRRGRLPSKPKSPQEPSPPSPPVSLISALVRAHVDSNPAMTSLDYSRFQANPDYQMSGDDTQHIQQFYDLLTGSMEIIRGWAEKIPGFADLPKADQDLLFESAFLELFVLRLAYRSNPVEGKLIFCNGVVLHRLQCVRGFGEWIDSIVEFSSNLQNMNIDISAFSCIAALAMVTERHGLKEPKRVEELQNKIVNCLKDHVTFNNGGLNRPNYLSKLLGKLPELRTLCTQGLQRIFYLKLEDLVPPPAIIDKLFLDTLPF
# In short: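 HepG2 / transient MRTU transfection / 24 h compound exposure / RT-PCR + CE fluorescence of reporter mRNA / gain-of-signal vs DMSO.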
# [3] = molecular target: Transcriptional activator Myb (Homo sapiens) (UniProt P10242); experiment: ATG_Myb_CIS: Attagene CIS-FACTORIAL HepG2 Assay for human Myeloblastosis (Myb) Proto-Oncogene Transcription Factor (AID 2282986); settings: HepG2 Attagene CIS-FACTORIAL Myb reporter transcription; actives raise or lower the signal
# Transcriptional activator Myb (Homo sapiens), sequence (P10242 whole entry, looked up): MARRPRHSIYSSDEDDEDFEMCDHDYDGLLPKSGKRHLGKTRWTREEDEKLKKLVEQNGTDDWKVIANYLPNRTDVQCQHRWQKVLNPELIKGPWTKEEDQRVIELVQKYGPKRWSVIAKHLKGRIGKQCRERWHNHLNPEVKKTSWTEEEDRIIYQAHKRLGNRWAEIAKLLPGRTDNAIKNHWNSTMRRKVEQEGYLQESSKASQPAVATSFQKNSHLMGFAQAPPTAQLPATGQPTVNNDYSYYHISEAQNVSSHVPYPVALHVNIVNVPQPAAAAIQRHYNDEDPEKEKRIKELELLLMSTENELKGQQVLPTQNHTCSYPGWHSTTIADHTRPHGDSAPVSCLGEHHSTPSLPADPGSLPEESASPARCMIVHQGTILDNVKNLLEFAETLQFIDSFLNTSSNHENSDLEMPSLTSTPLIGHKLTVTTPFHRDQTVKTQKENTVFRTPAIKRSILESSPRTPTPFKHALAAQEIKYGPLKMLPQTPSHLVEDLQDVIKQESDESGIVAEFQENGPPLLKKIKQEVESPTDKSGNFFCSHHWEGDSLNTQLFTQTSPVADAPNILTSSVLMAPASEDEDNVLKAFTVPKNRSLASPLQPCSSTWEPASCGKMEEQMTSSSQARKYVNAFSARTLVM
# In short: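 Using HepG2 liver cells bearing transiently transfected cis-promoter reporter constructs, the assay measures induction or loss of reporter mRNA after 24 hours of dosing. Detection used fluorescently labeled RT-PCR products separated by capillary electrophoresis.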
# [4] = molecular target: Nuclear respiratory factor 1 (Homo sapiens) (UniProt Q16656); experiment: ATG_NRF1_CIS: Attagene CIS-FACTORIAL HepG2 Assay for human Nuclear Respiratory Factor 1 (NRF1) Orphan Gene (AID 2282987); settings: HepG2 NRF1 cis-element reporter, Attagene multiplex; actives raise or lower the signal
# Nuclear respiratory factor 1 (Homo sapiens), sequence (Q16656 whole entry, looked up): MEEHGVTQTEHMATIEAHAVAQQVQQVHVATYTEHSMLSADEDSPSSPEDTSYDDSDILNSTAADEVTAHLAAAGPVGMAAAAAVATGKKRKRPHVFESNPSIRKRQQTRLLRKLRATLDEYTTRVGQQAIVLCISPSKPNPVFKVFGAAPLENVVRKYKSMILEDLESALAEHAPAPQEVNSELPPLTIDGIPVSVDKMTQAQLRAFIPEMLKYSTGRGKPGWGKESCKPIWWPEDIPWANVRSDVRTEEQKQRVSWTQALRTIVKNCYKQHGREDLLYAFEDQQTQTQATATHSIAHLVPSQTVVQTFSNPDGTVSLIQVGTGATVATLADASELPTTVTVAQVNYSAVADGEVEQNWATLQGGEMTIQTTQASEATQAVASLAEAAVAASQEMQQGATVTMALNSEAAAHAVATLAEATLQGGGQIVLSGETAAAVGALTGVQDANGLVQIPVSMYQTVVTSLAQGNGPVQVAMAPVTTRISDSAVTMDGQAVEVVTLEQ
# In short: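 Reporter mRNA induction or loss in HepG2 cells after 24 h dosing; cis-regulated reporter constructs report endogenous transcription-factor activity. Quantified by RT-PCR/capillary electrophoresis fluorescence, DMSO-referenced.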
# [5] = ATG_NFI_CIS: Attagene CIS-FACTORIAL HepG2 Assay for human Nuclear Factor I (NFI) (AID 2282989); settings: HepG2 cis-regulatory reporter, NFI response element transcription; actives raise or lower the signal
# In short: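 HepG2, transient MRTU, 24 h exposure; RNA→cDNA→PCR→FAM label→HpaI→CE fluorescence. Bidirectional fit, DMSO = baseline.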
# [6] = molecular target: Myc proto-oncogene protein (Homo sapiens) (UniProt P01106); experiment: ATG_Myc_CIS: Attagene CIS-FACTORIAL HepG2 Assay for human Myelocytomatosis (Myc) Proto-Oncogene Transcription Factor (AID 2282990); settings: HepG2, Attagene cis-reporter transcription factor activity; actives raise or lower the signal
# Myc proto-oncogene protein (Homo sapiens), sequence (P01106 whole entry, looked up): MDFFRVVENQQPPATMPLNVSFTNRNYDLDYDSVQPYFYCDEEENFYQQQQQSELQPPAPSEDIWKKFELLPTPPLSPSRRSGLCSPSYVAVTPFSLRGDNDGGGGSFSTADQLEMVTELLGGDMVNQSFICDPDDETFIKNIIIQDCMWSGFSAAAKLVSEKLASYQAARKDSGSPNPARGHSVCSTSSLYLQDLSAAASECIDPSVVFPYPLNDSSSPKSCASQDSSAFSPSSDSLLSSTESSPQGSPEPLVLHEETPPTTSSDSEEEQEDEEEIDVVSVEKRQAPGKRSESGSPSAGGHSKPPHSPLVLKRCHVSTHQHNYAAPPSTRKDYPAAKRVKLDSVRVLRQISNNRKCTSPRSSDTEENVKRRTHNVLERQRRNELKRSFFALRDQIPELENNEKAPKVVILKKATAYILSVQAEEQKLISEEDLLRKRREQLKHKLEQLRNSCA
# In short: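 Transiently transfected HepG2 cells bearing cis-promoter reporter units for endogenous transcription factors; 24 h exposure. Reporter mRNA measured by RT-PCR, 6-FAM primer extension, HpaI cut and capillary electrophoresis; bidirectional fit relative to DMSO.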
# [7] = ATG_NRF2_ARE_CIS: Attagene CIS-FACTORIAL HepG2 Assay for human Nuclear Factor Erythroid 2 Related Factor 2 (NFR2) response to Antioxidant Response Elements (ARE) (AID 2282992); settings: HepG2 Attagene ARE/NRF2 reporter, transcription factor activity; actives raise or lower the signal;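 as to AC50: reporter mRNA level measured by RT-PCR and capillary electrophoresis fluorescence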
# In short: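 HepG2 cells transiently transfected with multiplexed cis-element reporter constructs, 24 h after chemical dosing; reporter mRNA quantified by RT-PCR, fluorescent primer extension, HpaI digestion and capillary electrophoresis. Bidirectional fit relative to DMSO.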
# [8] = ATG_NF_kB_CIS: Attagene CIS-FACTORIAL HepG2 Assay for human Nuclear Factor Kappa B (NF-kB) (AID 2282991); settings: HepG2 Attagene cis-factorial NF-kB reporter mRNA; actives raise or lower the signal
# In short: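 DMSO served as negative control and baseline for bidirectional curve fitting. Transiently transfected HepG2 cells were dosed for 24 h, then reporter transcripts were measured by RT-PCR with capillary electrophoresis detection.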
# [9] = ATG_M_32_TRANS: Attagene TRANS-FACTORIAL HepG2 Assay for M32 Transcription Factor (Internal Marker) (AID 2282984; active = hit-call score of the fitted dose curve at least 0.9, where 1 is the maximum;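 also: transcript level of a background control reporter unit measured by RT-PCR and capillary electrophoresis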); settings: HepG2 Attagene TRANS M32 internal marker reporter
# In short: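 Capillary electrophoresis of 6-FAM-labelled reporter fragments gives the signal; data fitted for gain over DMSO negative control. Source: HepG2 cells bearing transient multiple reporter transcription units, 24 h exposure.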
# [10] = ATG_Oct_MLP_CIS: Attagene CIS-FACTORIAL HepG2 Assay for human Octamer-Binding Transcription Factor (Oct) (AID 2282993); settings: HepG2 Attagene cis-factorial Oct reporter, mRNA; actives raise or lower the signal
# In short: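 Multiplexed cis-reporter assay in human liver HepG2 cells, 24 h incubation. Reporter RNA amplified and labelled, then resolved by capillary electrophoresis; DMSO serves as negative control and baseline.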
smiles,measurement,setting,value
COc1ccc2sc(C(=O)Nc3nnn[nH]3)c(OC(C)C)c2c1,outcome,[1],inactive
same,outcome,[2],inactive
same,outcome,[3],inactive
same,outcome,[4],inactive
same,outcome,[5],inactive
same,outcome,[6],inactive
same,AC50,[7],70.2 µM (active)
O=C1CCC(N2C(=O)c3ccccc3C2=O)C(=O)N1 (stereo not drawn),outcome,[1],inactive
same,outcome,[2],inactive
same,outcome,[3],inactive
same,outcome,[4],inactive
same,outcome,[5],inactive
same,outcome,[6],inactive
same,outcome,[8],inactive
same,outcome,[7],inactive
Oc1ccc2c(c1)-c1ccccc1C2,outcome,[1],inactive
same,outcome,[9],inactive
same,outcome,[3],inactive
same,outcome,[4],inactive
same,AC50,[5],37.9 µM (active)
same,AC50,[6],63.1 µM (active)
same,AC50,[7],2.77 µM (active)
COc1cccc(-c2ccc(/C=C\CN3CCCCCC3)cc2Cl)c1,outcome,[1],inactive
same,outcome,[2],inactive
same,outcome,[4],inactive
same,outcome,[5],inactive
same,outcome,[6],inactive
same,outcome,[8],inactive
same,AC50,[7],9.89 µM (active)
C=CC(=C)CCC=C(C)C,outcome,[1],inactive
same,outcome,[2],inactive
same,outcome,[3],inactive
same,outcome,[4],inactive
same,outcome,[5],inactive
same,outcome,[6],inactive
same,outcome,[8],inactive
same,outcome,[7],inactive
same,outcome,[10],inactive
CCOc1cccc(-n2cc(C(=O)N3CCN(c4cc(C(=O)O)c5ccccc5c4)CC3)nc2-c2ccc(C)cc2)c1,outcome,[1],inactive
same,outcome,[9],inactive
same,AC50,[2],45 µM (active)
same,AC50,[4],22.7 µM (active)
same,outcome,[5],inactive
same,outcome,[6],inactive
same,AC50,[7],8.42 µM (active)
CC(=O)OCCC(C)C,outcome,[1],inactive
same,outcome,[2],inactive
same,outcome,[3],inactive
same,outcome,[4],inactive
same,outcome,[5],inactive
same,outcome,[6],inactive
same,outcome,[7],inactive
O=C(CCCCCCCCc1cccnc1)N1CCC(C=C(c2ccccc2)c2ccccc2)CC1,outcome,[1],inactive
same,outcome,[2],inactive
same,outcome,[4],inactive
same,outcome,[5],inactive
same,AC50,[6],8.5 µM (active)
same,AC50,[7],4.68 µM (active)
same,AC50,[10],8.91 µM (active)
COC(=O)CC(=O)OC,outcome,[1],inactive
same,outcome,[2],inactive
same,outcome,[3],inactive
same,outcome,[4],inactive
same,outcome,[5],inactive
same,outcome,[6],inactive
same,outcome,[7],inactive
CC1(C)C(=O)N(Br)C(=O)N1Br,outcome,[1],inactive
same,outcome,[2],inactive
same,outcome,[3],inactive
same,outcome,[4],inactive
same,outcome,[5],inactive
same,outcome,[6],inactive
same,AC50,[7],52.4 µM (active)
same,outcome,[10],inactive
CC(C)=CCCC(C)=CC=O,outcome,[1],inactive
same,AC50,[2],100 µM (active)
same,outcome,[4],inactive
same,outcome,[5],inactive
same,outcome,[6],inactive
same,AC50,[7],62.4 µM (active)
same,outcome,[10],inactive
CC[C@H]1CC[C@H](NCc2cc3c(cc2OC)[C@H]2C[C@H]2C(=O)N3C)[C@H](c2ccccc2)N1,outcome,[1],inactive
same,outcome,[2],inactive
same,outcome,[3],inactive
same,outcome,[4],inactive
same,AC50,[5],46.5 µM (active)
same,outcome,[6],inactive
same,outcome,[7],inactive
same,AC50,[10],64.3 µM (active)
CNCc1ccc(NC(=O)c2c[nH]c3c2C(=O)CCC3)cc1,outcome,[1],inactive
same,outcome,[2],inactive
same,outcome,[3],inactive
same,outcome,[4],inactive
same,outcome,[5],inactive
same,outcome,[6],inactive
same,outcome,[8],inactive
same,AC50,[7],56.6 µM (active)
same,outcome,[10],inactive
CC[C@H](C)C(=O)O[C@H]1C[C@@H](C)C=C2C=C[C@H](C)[C@H](CC[C@@H]3C[C@@H](O)CC(=O)O3)[C@H]21,outcome,[1],inactive
same,outcome,[2],inactive
same,outcome,[4],inactive
same,outcome,[5],inactive
same,outcome,[6],inactive
same,AC50,[7],33.4 µM (active)
same,AC50,[10],6.78 µM (active)
CCCCCCc1ccc(O)cc1O,outcome,[1],inactive
same,outcome,[2],inactive
same,outcome,[3],inactive
same,outcome,[4],inactive
same,outcome,[5],inactive
same,outcome,[6],inactive
same,AC50,[7],24.3 µM (active)
same,AC50,[10],50.9 µM (active)
C1N2CN3CN1CN(C2)C3,outcome,[1],inactive
same,outcome,[2],inactive
same,outcome,[4],inactive
same,outcome,[5],inactive
same,outcome,[6],inactive
same,outcome,[8],inactive
same,outcome,[7],inactive
O=c1[nH]c2ccc(S(=O)CCN3CCC(Cc4ccc(F)cc4)CC3)cc2o1 (stereo not drawn),outcome,[1],inactive
same,outcome,[2],inactive
same,outcome,[3],inactive
same,outcome,[4],inactive
same,AC50,[5],100 µM (active)
same,outcome,[6],inactive
same,AC50,[7],39.4 µM (active)
Clc1nc(Cl)c(Cl)c(Cl)c1Cl,outcome,[1],inactive
same,outcome,[2],inactive
same,outcome,[4],inactive
same,outcome,[5],inactive
same,outcome,[6],inactive
same,AC50,[7],11.2 µM (active)
same,outcome,[10],inactive
Cc1[nH]cnc1C[C@H]1CCc2c(C)c3ccccc3n2C1=O,outcome,[1],inactive
same,outcome,[2],inactive
same,AC50,[4],13.1 µM (active)
same,outcome,[5],inactive
same,outcome,[6],inactive
same,outcome,[7],inactive
C[C@](N)(Cc1ccc(O)c(O)c1)C(=O)O,outcome,[1],inactive
same,outcome,[2],inactive
same,outcome,[3],inactive
same,outcome,[4],inactive
same,outcome,[5],inactive
same,outcome,[6],inactive
same,outcome,[7],inactive
same,outcome,[10],inactive
